Reference: the supplement of paper PMC10849652
About 7,900 targets were measured; listed, in parts, are those with a hit and a random draw of the rest. About 0.6% of all pairs of compound and target were hits.

compound: CC[C@H](C)N1C=C(C2=C(C=C(C=C21)C3=CN=C(C=C3)N4CCNCC4)C(=O)NCC5=C(C=C(NC5=O)C)C)C; test: log2 fold change, soluble protein after heating vs DMSO (PISA); higher = thermal stabilisation; K562 cells, 10 uM, 30 min; active = over 0.2 and 3.5 SD of the protein, either way, in both replicates (recomputed)
Outline: (§1)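 For each measurement, 10 μM compound was applied for 30 min to K562 cells at 2×10^6 cells/mL. Aliquots were heated for 3 min across 48°C-58°C, pooled, and extracted in PBS with 0.5% NP-40 at 4°C; the supernatant after 21,000xg for 90 min was soluble protein. This was quantified by TMTpro 16plex LC-MS/MS with channel sums equalised, and thermal stability was reported relative to control samples from duplicates, on a log2 fold-change scale.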

Chain of UniProt O60934 (O60934 whole entry, looked up): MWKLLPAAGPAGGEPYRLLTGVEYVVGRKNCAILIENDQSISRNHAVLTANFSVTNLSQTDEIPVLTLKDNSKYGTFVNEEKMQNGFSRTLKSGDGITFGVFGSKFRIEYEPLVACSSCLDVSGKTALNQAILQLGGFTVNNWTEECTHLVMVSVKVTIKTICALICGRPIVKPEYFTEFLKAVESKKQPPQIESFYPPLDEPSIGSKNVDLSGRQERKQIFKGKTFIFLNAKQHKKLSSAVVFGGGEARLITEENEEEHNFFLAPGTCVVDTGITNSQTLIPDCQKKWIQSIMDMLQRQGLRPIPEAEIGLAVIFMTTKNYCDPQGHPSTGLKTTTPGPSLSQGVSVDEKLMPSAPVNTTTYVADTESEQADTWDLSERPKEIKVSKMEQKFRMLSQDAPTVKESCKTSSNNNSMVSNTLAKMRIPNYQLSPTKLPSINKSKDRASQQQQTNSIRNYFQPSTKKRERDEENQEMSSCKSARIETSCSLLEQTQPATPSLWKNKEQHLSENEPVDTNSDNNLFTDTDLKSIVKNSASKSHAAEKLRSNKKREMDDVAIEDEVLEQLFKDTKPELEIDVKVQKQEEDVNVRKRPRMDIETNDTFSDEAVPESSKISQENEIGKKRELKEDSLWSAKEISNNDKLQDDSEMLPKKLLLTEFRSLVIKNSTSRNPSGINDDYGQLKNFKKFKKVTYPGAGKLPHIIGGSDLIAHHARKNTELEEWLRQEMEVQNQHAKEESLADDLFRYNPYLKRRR
Chain of UniProt O14524 (O14524 whole entry, looked up): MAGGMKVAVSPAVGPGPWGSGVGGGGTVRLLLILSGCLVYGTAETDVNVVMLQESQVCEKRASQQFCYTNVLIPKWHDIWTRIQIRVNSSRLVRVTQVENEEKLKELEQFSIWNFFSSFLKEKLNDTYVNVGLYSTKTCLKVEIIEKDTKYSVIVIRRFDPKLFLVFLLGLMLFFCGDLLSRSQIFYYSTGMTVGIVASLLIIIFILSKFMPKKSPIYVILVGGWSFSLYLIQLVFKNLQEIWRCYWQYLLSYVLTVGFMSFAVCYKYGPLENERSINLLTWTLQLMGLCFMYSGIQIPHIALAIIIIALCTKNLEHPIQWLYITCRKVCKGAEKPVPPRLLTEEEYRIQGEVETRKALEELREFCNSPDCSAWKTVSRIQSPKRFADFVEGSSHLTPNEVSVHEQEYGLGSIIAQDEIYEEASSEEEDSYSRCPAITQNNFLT
Chain of UniProt P46087 (P46087 whole entry, looked up): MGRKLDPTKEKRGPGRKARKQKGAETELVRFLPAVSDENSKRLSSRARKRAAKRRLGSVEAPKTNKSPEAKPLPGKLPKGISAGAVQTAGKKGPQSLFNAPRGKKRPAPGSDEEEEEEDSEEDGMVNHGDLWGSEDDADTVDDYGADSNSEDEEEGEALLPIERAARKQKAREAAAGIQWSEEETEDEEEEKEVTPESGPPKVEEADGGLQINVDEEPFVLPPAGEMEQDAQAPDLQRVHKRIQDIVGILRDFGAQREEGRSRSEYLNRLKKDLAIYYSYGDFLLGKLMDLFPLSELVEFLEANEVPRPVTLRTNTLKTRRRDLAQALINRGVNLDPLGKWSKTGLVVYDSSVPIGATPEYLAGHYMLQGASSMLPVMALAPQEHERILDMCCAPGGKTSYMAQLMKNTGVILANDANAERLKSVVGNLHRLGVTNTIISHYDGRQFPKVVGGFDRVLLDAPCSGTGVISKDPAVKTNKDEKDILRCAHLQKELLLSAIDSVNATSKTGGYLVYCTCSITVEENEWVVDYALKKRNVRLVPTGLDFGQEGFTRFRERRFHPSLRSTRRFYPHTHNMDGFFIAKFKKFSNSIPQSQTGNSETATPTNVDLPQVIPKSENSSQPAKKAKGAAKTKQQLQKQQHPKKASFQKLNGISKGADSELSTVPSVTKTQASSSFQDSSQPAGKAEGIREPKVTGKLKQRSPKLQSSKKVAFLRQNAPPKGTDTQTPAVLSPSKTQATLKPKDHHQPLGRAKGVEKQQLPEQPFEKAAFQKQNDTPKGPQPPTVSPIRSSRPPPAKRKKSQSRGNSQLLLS
Chain of UniProt P55209 (P55209 whole entry, looked up): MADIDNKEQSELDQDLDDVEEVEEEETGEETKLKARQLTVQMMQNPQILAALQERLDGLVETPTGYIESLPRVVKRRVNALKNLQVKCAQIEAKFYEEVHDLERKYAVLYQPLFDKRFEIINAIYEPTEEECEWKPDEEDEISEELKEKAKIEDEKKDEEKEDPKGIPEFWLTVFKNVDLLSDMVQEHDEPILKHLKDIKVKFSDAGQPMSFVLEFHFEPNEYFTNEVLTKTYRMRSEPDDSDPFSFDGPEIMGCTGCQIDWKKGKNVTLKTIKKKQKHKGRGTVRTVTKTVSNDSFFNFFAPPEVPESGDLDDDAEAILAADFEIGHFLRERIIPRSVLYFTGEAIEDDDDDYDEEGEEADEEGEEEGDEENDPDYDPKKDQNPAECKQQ
Chain of UniProt Q330K2 (Q330K2 whole entry, looked up): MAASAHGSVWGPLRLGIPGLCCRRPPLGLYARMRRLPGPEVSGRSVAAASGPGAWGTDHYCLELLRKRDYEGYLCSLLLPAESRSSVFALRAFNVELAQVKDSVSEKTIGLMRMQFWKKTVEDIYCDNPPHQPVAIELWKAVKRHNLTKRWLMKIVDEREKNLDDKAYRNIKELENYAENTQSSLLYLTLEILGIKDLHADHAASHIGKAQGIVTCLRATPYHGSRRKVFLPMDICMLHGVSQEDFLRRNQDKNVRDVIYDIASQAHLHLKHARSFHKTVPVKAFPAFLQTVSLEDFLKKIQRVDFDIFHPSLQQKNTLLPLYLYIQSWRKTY
Chain of UniProt O00483 (O00483 whole entry, looked up): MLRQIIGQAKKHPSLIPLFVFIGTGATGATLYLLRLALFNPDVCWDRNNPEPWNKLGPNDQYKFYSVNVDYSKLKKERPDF
Chain of UniProt Q92621 (Q92621 whole entry, looked up): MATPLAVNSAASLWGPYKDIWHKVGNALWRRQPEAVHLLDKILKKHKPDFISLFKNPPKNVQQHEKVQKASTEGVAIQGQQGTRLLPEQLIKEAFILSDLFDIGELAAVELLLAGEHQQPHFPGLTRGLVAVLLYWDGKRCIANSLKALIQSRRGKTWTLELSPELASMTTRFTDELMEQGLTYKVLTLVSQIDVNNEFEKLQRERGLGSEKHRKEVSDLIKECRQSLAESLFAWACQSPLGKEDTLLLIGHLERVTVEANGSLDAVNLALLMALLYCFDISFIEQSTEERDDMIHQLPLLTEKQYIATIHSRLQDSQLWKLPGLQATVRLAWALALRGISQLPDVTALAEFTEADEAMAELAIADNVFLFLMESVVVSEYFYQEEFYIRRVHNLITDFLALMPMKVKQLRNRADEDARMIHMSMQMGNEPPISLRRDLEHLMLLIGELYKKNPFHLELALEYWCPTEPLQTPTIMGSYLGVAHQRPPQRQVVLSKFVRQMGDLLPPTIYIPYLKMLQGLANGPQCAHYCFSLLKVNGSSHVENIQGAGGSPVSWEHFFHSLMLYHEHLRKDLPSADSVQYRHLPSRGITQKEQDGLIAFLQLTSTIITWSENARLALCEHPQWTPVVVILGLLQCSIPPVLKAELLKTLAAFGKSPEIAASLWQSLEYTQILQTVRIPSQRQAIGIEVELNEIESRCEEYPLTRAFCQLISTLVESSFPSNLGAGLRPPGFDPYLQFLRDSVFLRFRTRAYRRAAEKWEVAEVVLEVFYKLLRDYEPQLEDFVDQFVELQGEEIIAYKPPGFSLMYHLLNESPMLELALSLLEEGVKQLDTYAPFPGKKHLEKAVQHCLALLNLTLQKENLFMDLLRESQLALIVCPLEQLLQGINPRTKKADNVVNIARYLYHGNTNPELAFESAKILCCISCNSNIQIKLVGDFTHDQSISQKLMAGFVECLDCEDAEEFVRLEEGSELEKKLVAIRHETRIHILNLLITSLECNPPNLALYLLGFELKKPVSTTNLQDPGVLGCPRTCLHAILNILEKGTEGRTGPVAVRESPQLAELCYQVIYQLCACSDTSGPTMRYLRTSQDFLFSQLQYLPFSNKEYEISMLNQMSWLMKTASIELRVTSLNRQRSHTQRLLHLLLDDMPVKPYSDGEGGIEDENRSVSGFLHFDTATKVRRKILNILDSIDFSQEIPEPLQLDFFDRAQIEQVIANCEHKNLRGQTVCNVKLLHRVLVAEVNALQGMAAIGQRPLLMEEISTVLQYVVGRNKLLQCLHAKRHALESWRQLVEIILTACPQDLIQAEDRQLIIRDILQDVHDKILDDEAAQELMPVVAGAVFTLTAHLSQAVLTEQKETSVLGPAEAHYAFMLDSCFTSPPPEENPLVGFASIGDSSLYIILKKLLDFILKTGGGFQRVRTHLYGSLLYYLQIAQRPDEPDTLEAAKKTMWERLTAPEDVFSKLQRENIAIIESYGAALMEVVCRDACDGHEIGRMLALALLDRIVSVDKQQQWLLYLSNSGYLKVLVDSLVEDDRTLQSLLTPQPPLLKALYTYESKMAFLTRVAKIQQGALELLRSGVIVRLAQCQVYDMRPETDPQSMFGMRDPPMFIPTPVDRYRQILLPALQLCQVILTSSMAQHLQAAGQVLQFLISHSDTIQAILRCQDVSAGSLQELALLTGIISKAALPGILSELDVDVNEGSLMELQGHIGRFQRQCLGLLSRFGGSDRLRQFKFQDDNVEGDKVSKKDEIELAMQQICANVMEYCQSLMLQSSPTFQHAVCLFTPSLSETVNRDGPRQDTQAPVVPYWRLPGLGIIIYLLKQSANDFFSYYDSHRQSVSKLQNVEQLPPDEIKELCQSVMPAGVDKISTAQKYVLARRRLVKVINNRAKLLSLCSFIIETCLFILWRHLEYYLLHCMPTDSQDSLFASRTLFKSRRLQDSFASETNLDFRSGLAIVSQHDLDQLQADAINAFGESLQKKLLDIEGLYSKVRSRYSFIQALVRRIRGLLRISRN
Chain of UniProt Q8WVJ2 (Q8WVJ2 whole entry, looked up): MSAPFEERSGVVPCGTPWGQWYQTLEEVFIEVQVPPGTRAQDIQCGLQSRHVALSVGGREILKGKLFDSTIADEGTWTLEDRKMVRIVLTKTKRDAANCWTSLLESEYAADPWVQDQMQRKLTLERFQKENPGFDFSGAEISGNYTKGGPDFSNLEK

Row | Target | log2 fold change
1 | NUDCD2 (UniProt Q8WVJ2) | 0.056 (inactive)
2 | NA, A0A096LPI6 | -0.056 (inactive)
3 | NAP1L1 (UniProt P55209) | 0.005 (inactive)
4 | NCL (UniProt P19338) | -0.011 (inactive)
5 | NUP107 (UniProt P57740) | 0.106 (inactive)
6 | MRPL46 (UniProt Q9H2W6) | 0.034 (inactive)
7 | MRPS22 (UniProt P82650) | 0.125 (inactive)
8 | MSTO1 (UniProt Q9BUK6) | 0.046 (inactive)
9 | NOL11 (UniProt Q9H8H0) | -0.025 (inactive)
10 | NFYC (UniProt Q13952) | -0.021 (inactive)
11 | MTMR14 (UniProt Q8NCE2) | 0.037 (inactive)
12 | NISCH (UniProt Q9Y2I1) | 0.025 (inactive)
13 | NAPG (UniProt Q99747) | 0.072 (inactive)
14 | NDUFA4 (UniProt O00483) | -0.019 (inactive)
15 | NUMB (UniProt P49757) | 0.02 (inactive)
16 | MRPS18B (UniProt Q9Y676) | 0.09 (inactive)
17 | NUP85 (UniProt Q9BW27) | -0.008 (inactive)
18 | MTHFD1 (UniProt P11586) | 0.035 (inactive)
19 | NOSIP (UniProt Q9Y314) | 0.151 (inactive)
20 | NECTIN2 (UniProt Q92692) | -0.003 (inactive)

Row | Target | log2 fold change
21 | NUP205 (UniProt Q92621) | 0.079 (inactive)
22 | NFATC2IP (UniProt Q8NCF5) | 0.069 (inactive)
23 | NRF1 isoform 4 (UniProt Q16656) | 0.087 (inactive)
24 | MRPS12 (UniProt O15235) | 0.077 (inactive)
25 | MON1B (UniProt Q7L1V2) | -0.021 (inactive)
26 | NEMP1 (UniProt O14524) | -0.023 (inactive)
27 | NDUFAF6 (UniProt Q330K2) | -0.028 (inactive)
28 | NFATC3 (UniProt Q12968) | 0.073 (inactive)
29 | MRPS15 (UniProt P82914) | 0.163 (inactive)
30 | NUP160 (UniProt Q12769) | 0.005 (inactive)
31 | NEU1 (UniProt Q99519) | 0.059 (inactive)
32 | OGFR (UniProt Q9NZT2) | 0.167 (inactive)
33 | NBN (UniProt O60934) | 0.031 (inactive)
34 | MYH10 isoform 3 (UniProt P35580) | 0.026 (inactive)
35 | MRPS24 (UniProt Q96EL2) | 0.126 (inactive)
36 | NOP2 isoform 4 (UniProt P46087) | -0.03 (inactive)
37 | NEDD4 isoform 4 (UniProt P46934) | 0.008 (inactive)
38 | NOLC1 isoform 2 (UniProt Q14978) | -0.051 (inactive)
39 | PAFAH1B2 (UniProt P68402) | 0.036 (inactive)

compound: CC[C@H](C)[C@@H](C(=O)N[C@@H]([C@@H](C)O)C(=O)N[C@@H](CC(C)C)C(=O)[C@]1(CO1)C)NC(=O)[C@H]([C@@H](C)CC)N(C)C(=O)C [epoxomicin]; test: as above
Outline: as §1

Row | Target | log2 fold change
40 | NUDCD2 (UniProt Q8WVJ2) | -0.098 (inactive)
41 | NA, A0A096LPI6 | -0.017 (inactive)
42 | NAP1L1 (UniProt P55209) | 0.048 (inactive)
43 | NCL (UniProt P19338) | -0.427 (inactive)
44 | NUP107 (UniProt P57740) | -0.053 (inactive)
45 | MRPL46 (UniProt Q9H2W6) | 0.015 (inactive)
46 | MRPS22 (UniProt P82650) | 0.004 (inactive)
47 | MSTO1 (UniProt Q9BUK6) | 0.044 (inactive)
48 | NOL11 (UniProt Q9H8H0) | -0.015 (inactive)
49 | NFYC (UniProt Q13952) | -0.001 (inactive)
50 | MTMR14 (UniProt Q8NCE2) | 0.019 (inactive)
51 | NISCH (UniProt Q9Y2I1) | 0.05 (inactive)
52 | NAPG (UniProt Q99747) | 0.069 (inactive)
53 | NDUFA4 (UniProt O00483) | 0.369 (active)
54 | NUMB (UniProt P49757) | -0.013 (inactive)
55 | MRPS18B (UniProt Q9Y676) | 0.042 (inactive)
56 | NUP85 (UniProt Q9BW27) | 0.022 (inactive)
57 | MTHFD1 (UniProt P11586) | 0.067 (inactive)
58 | NOSIP (UniProt Q9Y314) | 0.104 (inactive)
59 | NECTIN2 (UniProt Q92692) | 0.02 (inactive)

Row | Target | log2 fold change
60 | NUP205 (UniProt Q92621) | -0.071 (inactive)
61 | NFATC2IP (UniProt Q8NCF5) | -0.052 (inactive)
62 | NRF1 isoform 4 (UniProt Q16656) | 0.268 (inactive)
63 | MRPS12 (UniProt O15235) | -0.001 (inactive)
64 | MON1B (UniProt Q7L1V2) | -0.028 (inactive)
65 | NEMP1 (UniProt O14524) | 0.015 (inactive)
66 | NDUFAF6 (UniProt Q330K2) | 0.055 (inactive)
67 | NFATC3 (UniProt Q12968) | -0.046 (inactive)
68 | MRPS15 (UniProt P82914) | -0.007 (inactive)
69 | NUP160 (UniProt Q12769) | -0.049 (inactive)
70 | NEU1 (UniProt Q99519) | 0.113 (inactive)
71 | OGFR (UniProt Q9NZT2) | -0.076 (inactive)
72 | NBN (UniProt O60934) | 0.073 (inactive)
73 | MYH10 isoform 3 (UniProt P35580) | 0.094 (inactive)
74 | MRPS24 (UniProt Q96EL2) | -0.067 (inactive)
75 | NOP2 isoform 4 (UniProt P46087) | -0.328 (inactive)
76 | NEDD4 isoform 4 (UniProt P46934) | 0.008 (inactive)
77 | NOLC1 isoform 2 (UniProt Q14978) | -0.06 (inactive)
78 | PAFAH1B2 (UniProt P68402) | 0.102 (inactive)
